# Most compounds without a hit are left out; they make up all but 11% or so of the library.
# L3MBTL1 block: inhibitors of human L3MBTL1 | Q9Y468 | AlphaScreen L3MBTL1–H3K9me1 peptide binding | Potency, µM (top dose mostly 57.1 µM), for inactives: top-dose activity, negative = inhibition, most hits filed as inhibitors | hit rate 0.66% among 230,000 | AID 485360; also: % is scaled to controls: 0 for no effect and ±100 for the full control effect; nearly all actives have a fitted effect of over 60% in size
#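 Read-out is AlphaScreen signal from streptavidin donor and nickel chelate acceptor beads (10 ug/mL final each) bridging L3MBTL1 (50 nM) and biotinylated K9-monomethylated H3(1-15) peptide (75 nM), after 30 min compound exposure at room temperature.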
# JMJD2A Tudor inh: inhibitors of human JMJD2A Tudor domain. O75164. AlphaScreen JMJD2A-Tudor / H3K4me3 peptide binding. Potency, µM (top dose mostly 114 µM), for inactives: top-dose activity change, negative = inhibition, actives largely listed as inhibitors. hit rate 4.4% among 390,000. AID 504339; also: % is scaled to controls: 0 for no effect and ±100 for the full control effect; nearly all actives have a fitted effect of over 50% in size
# HP1b binding inh: HP1-beta chromodomain-methylated histone interaction inhibition | P83916 | AlphaScreen HP1-beta / biotin-H3K9me3 peptide binding | Potency, µM (doses to about 114 µM), without a hit: at the highest dose activity change, negative = inhibition, usual class: inhibitors | hit rate 0.56% among 390,000 | AID 540317; also: nearly all actives have a fitted effect of over 70% in size
#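 AlphaScreen: HP1-beta (50 nM) preformed 30 min with biotin-H3(1-18)K9me3 peptide (50 nM) in PBS pH 7.4, 0.01% Tween-20. Compound added for 30 min at RT, then streptavidin donor/nickel chelate acceptor beads (10 ug/mL) for 30 min.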
# G9a inh: G9a (human) methyltransferase inhibition; Q96KQ7; G9a H3K9 monomethylation, AlphaScreen, 2 h; Potency, µM (titrated, usually from 102 µM), inactives show top-dose activity, negative = inhibition, most hits filed as inhibitors; hit rate 8.8% among 350,000; AID 504332; also: % is scaled to controls: 0 for no effect and ±100 for the full control effect; nearly all actives have a fitted effect of over 75% in size
#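 Readings reflect AlphaScreen signal from monomethyl-H3K9 antibody detection. HMT at 20 nM; substrate b-H3K9 500 nM; cofactor SAM 20 uM; 2 h RT reaction; compounds tested as titrations in qHTS with 15 min preincubation.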
# BAZ2B block: blocks human BAZ2B | Potency, µM (series often up to 114 µM), for inactives: top-dose activity change, negative = inhibition, hits mostly inhibitors | AlphaScreen BAZ2B-H3K14Ac peptide displacement | hit rate 4.4% among 360,000; also: % is scaled to controls: 0 for no effect and ±100 for the full control effect; nearly all actives have a fitted effect of over 60% in size
#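 Multi-concentration screen (max 110 uM) measuring displacement of acetylated histone H3 peptide from BAZ2B by AlphaScreen, using 50 nM protein, 50 nM peptide and 10 ug/mL streptavidin donor plus Ni-chelate acceptor beads.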
# * hit, by the source's call; ? = inconclusive; . = no result shown; [ ] = remark or other dose. Calls follow the shape of the dose curve; as a rule, active = well fitted inhibition curve with a large enough effect; inconclusive = small, poorly fitted or top-dose-only effect; inactive = no such curve, though single readings can be large or run the other way. Potency is read from the fitted curve at half-maximal effect.
SMILES,L3MBTL1 block,JMJD2A Tudor inh,HP1b binding inh,G9a inh,BAZ2B block
COc1cccc(CNC(=O)c2ccc(NC(=O)N3CCCCc4ccccc43)cc2)c1,.,-18.0%,-0.6%,-5.5%[59 µM],0.0%
CS(=O)(=O)N(CC(=O)N1CCN(c2ccccc2)CC1)c1cccc(Br)c1,3.8%,-11.4%,15.1%,89.1µM*,-1.8%
CC1C/C(=C/c2cccn2C)C(=O)/C(=C/c2cccn2C)C1 (configuration not stated),.,25.1µM*,39.8µM*,?,31.6µM*
COc1cccc2c1C(=O)c1ccc3ccccc3c1C2=O,.,?,16.5%,39.8µM*,?
Cc1cccc(NC(=O)CN2C(=O)N/C(=C\c3cccn3-c3cccc(C(=O)O)c3)C2=O)c1,.,-28.5%,-29.6%,35.5µM*,56.2µM*
C[N+]1(CC(=O)NNc2c3ccccc3nc3ccccc23)CCOCC1,-5.3%,.,.,50.1µM*,?
Clc1cc(Br)ccc1OCCN1CCOCC1,-3.2%,0.794µM*,?,10µM*,?
O=C(Nc1ccc(-n2nncc2-c2ccccc2)cc1)c1cccc(F)c1,.,-15.3%,28.1%,9.1%[59 µM],-18.4%
N#C/C(=C\c1ccc(N2CCOCC2)c([N+](=O)[O-])c1)c1nc2ccccc2[nH]1,-0.4%,?,-32.2%,0.6%[59 µM],35.5µM*
O=c1cc(-c2cccc(F)c2)[nH]c2cc(F)ccc12,.,.,.,9.6%,.
CC1CCCN(S(=O)(=O)c2ccc3[nH]c4c(c3c2)CCCC4)C1 (configuration not stated),.,?,?,.,25.1µM*
CC1=CC(c2ccc(Cl)cc2)n2nc(NC(=O)c3ccccc3)nc2N1 (configuration not stated),.,-30.1%,54.1%,14.1µM*,56.2µM*
CCN1CCN(CCNC(=O)c2ccc(/C=C3/Sc4ccccc4N(Cc4cccc(Cl)c4)C3=O)cc2)CC1,.,22.4µM*,?,39.8µM*,-36.8%
COc1ccc(NC(=O)C2CCN(C3=NS(=O)(=O)C(c4ccc(C)c(C)c4)=C3C)CC2)c(OC)c1,.,-21.0%,?,44.5%[59 µM],2.8%
Cc1ccc(C2C(C#N)=C(N)SC(N)=C2C#N)o1,-18.7%,.,.,1.58µM*,.
CCOC(=O)C1CCN(C(=O)c2cc3cc4ccc(C)cc4nc3o2)CC1,.,-13.1%,39.4%,79.4µM*,-9.0%
CCOC(=O)C1(C)Oc2ccc(S(=O)(=O)CC)cc2NC1=O (configuration not stated),.,12.7%,13.2%,0.6%,-14.9%
COc1ccccc1NC(=O)Cn1c(=O)n(CCc2ccccc2)c(=O)c2c3c(sc21)CN(C(C)=O)CC3,.,-8.7%,15.5%,-0.4%[59 µM],-4.9%
CCCCNC(=O)CSc1nnc(C)c2c(C)n(-c3ccccc3)nc12,.,0.3%,53.0%,-7.9%[59 µM],-10.9%
O=C(CNC(=O)c1ccccc1)OCC(=O)c1ccc2ccccc2c1,.,4.6%[57.1 µM],15.6%[57 µM],.,.
CCc1ccc(-n2c(C)cc(/C=N/NC(=O)c3ccncc3)c2C)cc1,-27.0%,?,-3.0%,.,39.8µM*
O=C(Nc1ccc(N2CCOCC2)cc1)c1ccncc1,-25.1%,-13.5%,6.5%,-5.3%[59 µM],-3.6%
CCCOC(=O)c1cc(-c2ccc(C=O)o2)ccc1Cl,3.5%,-2.6%,10.9%,?,2.4%
O=c1[nH]c(NCCO)nc2c1C1(CCCC1)Cc1ccccc1-2,-5.7%,-13.6%,12.5%,1.7%[59 µM],-7.4%
COc1ccc(/C=C2/SC(=S)N(CC(=O)O)C2=O)cc1OCc1ccc(Cl)cc1,-10.0%,?,-18.9%,.,?
SMILES,L3MBTL1 block,JMJD2A Tudor inh,HP1b binding inh,G9a inh,BAZ2B block
CCOC(=O)c1ccccc1NC(=O)c1ccc2nccnc2c1,?,50.1µM*,-10.7%,-27.1%,.
O=C(c1ccco1)N1CCN(C(=O)c2cc3c(s2)-c2ccccc2OC3)CC1,-3.8%,-4.1%,58.1%,44.7µM*,?
CCCCN1C(=O)C(=O)N(CC(=O)NC2CCCc3ccccc32)C1=O (configuration not stated),35.9%,5.01µM*,?,10.8%,-4.9%
Cc1nc2nc(C)c(NS(=O)(=O)c3ccc4c(c3)CCCC4)c(=O)n2[nH]1,.,3.5%,-16.1%,70.8µM*,-6.2%
CN(C)c1ccc(C2C=C(c3ccc(Cl)cc3OC(F)F)Nc3ncnn32)cc1 (configuration not stated),-13.9%,44.7µM*,-25.4%,35.5µM*,?
NS(=O)(=O)c1ccc(NC(=O)CN2CCN(S(=O)(=O)c3ccc(F)cc3)CC2)cc1,.,14.1µM*,10.8%,17.8%,-13.4%
